Experiment [1] addresses Transcription factor E2F1 (Homo sapiens) (UniProt Q01094). The experiment in a line: ATG_E2F_CIS: Attagene CIS-FACTORIAL HepG2 Assay for human E2F Transcription Factor 1 (AID 2282935). Particulars: HepG2 Attagene cis-reporter, E2F reporter RNA transcripts; actives raise or lower the signal. Put shortly:
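Fluorescent RT-PCR products, digested with HpaI for 2 h at 37 C, are separated by capillary electrophoresis. Source RNA comes from transfected HepG2 cultures treated for 24 h.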

Experiment [2] can be described thus: ATG_M_61_CIS: Attagene CIS-FACTORIAL HepG2 Assay for M61 Transcription Factor (Internal Marker) (AID 2282937). The conditions noted are these: HepG2 Attagene CIS-FACTORIAL M61 internal marker reporter; actives raise or lower the signal. In a few lines: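 Using transiently transfected HepG2 liver cells, reporter transcript levels were assessed 24 h post-dosing by RT-PCR and capillary electrophoresis. Changes in either direction were fitted relative to DMSO controls.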

A short description of experiment [3]: ATG_Ets_CIS: Attagene CIS-FACTORIAL HepG2 Assay for human Erythroblast Transformation Specific (ETS) (AID 2282941). The conditions noted are these: HepG2 ETS cis-reporter transcription, actives raise or lower the signal. Put shortly: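 Multiplexed reporter transcript profiling: HepG2, 24 h treatment, total RNA to cDNA, PCR, 6-FAM labelling, HpaI cut, capillary electrophoresis. Gain- or loss-of-signal fitted against DMSO.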

The target in experiment [4] is Hepatocyte nuclear factor 3-beta (Homo sapiens) (UniProt Q9Y261). The experiment in a line: ATG_FoxA2_CIS: Attagene CIS-FACTORIAL HepG2 Assay for human Forkhead box A2 (FOXA2) (AID 2282942). Particulars: HepG2 cis-reporter transcription factor activity, 24 h; actives raise or lower the signal. Put shortly: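 Fluorescence signal of reporter cDNA fragments, separated by capillary electrophoresis, reflects endogenous transcription factor activity in transfected HepG2 after 24 h. Both increases and decreases fitted against DMSO.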

A short description of experiment [5]: ATG_FoxO_CIS: Attagene CIS-FACTORIAL HepG2 Assay for human Forkhead box O (FoxO) (AID 2282943). Particulars: HepG2 Attagene cis-reporter, FoxO element, mRNA; actives raise or lower the signal. Put shortly:
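Endogenous transcription factor activity read from multiplexed cis-promoter reporter transcripts in transiently transfected HepG2, 24 h after dosing. Reporter RNA measured via RT-PCR plus capillary electrophoresis of FAM-labeled products; gain or loss relative to DMSO.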

In experiment [6] the target is Hypoxia-inducible factor 1-alpha (Homo sapiens) (UniProt Q16665). The experiment in a line: ATG_HIF1a_CIS: Attagene CIS-FACTORIAL HepG2 Assay for human Hypoxia Inducible Factor 1 (HIF1A) (AID 2282951). The conditions noted are these: HepG2 Attagene cis-factorial HIF1a reporter transcription; actives raise or lower the signal. Put shortly:
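Endogenous-TF cis reporter readout, human HepG2 cells, 24 h incubation; mRNA detected via RT-PCR and capillary electrophoresis fluorescence; DMSO-normalised bidirectional fitting.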

Experiment [7] can be described thus: ATG_RORE_CIS: Attagene CIS-FACTORIAL HepG2 Assay for human RAR-related Orphan Receptor Element (RORE) (AID 2282959). Particulars: HepG2 Attagene cis-factorial RORE reporter, mRNA; actives raise or lower the signal. Put shortly:
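Measured here: transcript induction of a cis-regulated reporter in HepG2 cells transiently transfected via FuGene 6. After 24 h, RNA was processed by RT-PCR and fluorescent capillary electrophoresis; DMSO defined baseline activity.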

Experiment [8] is described as follows: ATG_TGFb_CIS: Attagene CIS-FACTORIAL HepG2 Assay for human Transforming Growth Factor (TGF) (AID 2282967). The conditions noted are these: HepG2 Attagene CIS TGFb reporter, mRNA transcription; actives raise or lower the signal. In a few lines: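 Readout: fluorescently labeled reporter cDNA fragments resolved by capillary electrophoresis after RT-PCR. Transfected HepG2 cells dosed for 24 h; endogenous TF activity at TGFB1-linked cis element; gain or loss fitted relative to DMSO.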

Experiment [9] can be described thus: ATG_VDRE_CIS: Attagene CIS-FACTORIAL HepG2 Assay for human Vitamin D Receptor Element (VDRE) (AID 2282968). The conditions noted are these: HepG2 VDRE cis-reporter transcription, actives raise or lower the signal. In a few lines: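 Measures endogenous factor activity through cis-element-driven reporter transcripts in transiently transfected HepG2. Cells are treated 24 h; reporter mRNA is quantified by RT-PCR and capillary electrophoresis; fitting is bidirectional.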

Experiment [10] addresses X-box-binding protein 1 (Homo sapiens) (UniProt P17861). The experiment is described as follows: ATG_Xbp1_CIS: Attagene CIS-FACTORIAL HepG2 Assay for human X-box Binding Protein 1 (XBP1) (AID 2282972). Particulars: HepG2 XBP1 cis-element reporter, Attagene multiplex; actives raise or lower the signal. Put shortly:
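Human hepatoma HepG2, cis-element reporter system, 24 h treatment; mRNA quantified by RT-PCR/CE fluorescence; fit relative to DMSO.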

The target of experiment [11] is Transcriptional activator Myb (Homo sapiens) (UniProt P10242). The experiment is described as follows: ATG_Myb_CIS: Attagene CIS-FACTORIAL HepG2 Assay for human Myeloblastosis (Myb) Proto-Oncogene Transcription Factor (AID 2282986). The conditions noted are these: HepG2 Attagene CIS-FACTORIAL Myb reporter transcription; actives raise or lower the signal. Put shortly: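 Multiplexed cis-reporter system in HepG2: transient transfection, 24 h treatment, mRNA readout by RT-PCR and capillary electrophoresis. Both increases and decreases are scored versus DMSO negative control.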

The target in experiment [12] is Nuclear respiratory factor 1 (Homo sapiens) (UniProt Q16656). The experiment in a line: ATG_NRF1_CIS: Attagene CIS-FACTORIAL HepG2 Assay for human Nuclear Respiratory Factor 1 (NRF1) Orphan Gene (AID 2282987). The conditions noted are these: HepG2 NRF1 cis-element reporter, Attagene multiplex; actives raise or lower the signal. Put shortly:
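Endogenous factor activity was captured via cis-element-driven reporter transcripts in HepG2 cells. Following 24 h chemical treatment, transcripts were quantified by RT-PCR and capillary electrophoresis.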

Experiment [13] in a line: ATG_NFI_CIS: Attagene CIS-FACTORIAL HepG2 Assay for human Nuclear Factor I (NFI) (AID 2282989). The conditions noted are these: HepG2 cis-regulatory reporter, NFI response element transcription; actives raise or lower the signal. Put shortly:
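Read-out: reporter mRNA via RT-PCR plus capillary electrophoresis with fluorescence detection. Transiently transfected HepG2 (endogenous TF activity on cis promoters), 24 h compound exposure; gain or loss of signal fitted against DMSO.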

Experiment [14] concerns the target Myc proto-oncogene protein (Homo sapiens) (UniProt P01106). The experiment is described as follows: ATG_Myc_CIS: Attagene CIS-FACTORIAL HepG2 Assay for human Myelocytomatosis (Myc) Proto-Oncogene Transcription Factor (AID 2282990). Particulars: HepG2, Attagene cis-reporter transcription factor activity; actives raise or lower the signal. Put shortly: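 After 24 h chemical treatment of HepG2 cells carrying multiplexed cis-regulated reporter constructs, reporter transcripts quantified by RT-PCR and capillary electrophoresis of fluorescent fragments. Gain or loss fitted against DMSO baseline.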

The target of experiment [15] is Cellular tumor antigen p53 (Homo sapiens) (UniProt P04637). The experiment in a line: ATG_p53_CIS: Attagene CIS-FACTORIAL HepG2 Assay for human p53 Transcription Factor (AID 2282994). Particulars: HepG2 p53 cis-element reporter, Attagene mRNA; actives raise or lower the signal. Put shortly: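 Transiently transfected HepG2 (multiple cis reporter transcription units); exposure 24 h; reporter RNA via RT-PCR, 6-FAM extension, 2 h HpaI digest at 37 C, CE detection; DMSO baseline.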

Experiment [16] concerns the target Nuclear receptor subfamily 1 group I member 2 (Homo sapiens) (UniProt O75469). The experiment in a line: ATG_PXR_TRANS: Attagene TRANS-FACTORIAL HepG2 Assay for human Pregnane X Receptor (PXR) (AID 2283008; active = hit-call score of the fitted dose curve at least 0.9, where 1 is the maximum). Put shortly: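 Transient HepG2 transfectants carrying multiplexed reporter transcription units; PXR activity read through a Gal4 chimera. 24 h exposure. RT-PCR/CE fluorescence; upward curve fit referenced to DMSO.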

A short description of experiment [17]: ATG_XTT_Cytotoxicity: Cytotoxicity Assessment in the Attagene TRANS-FACTORIAL HepG2 Assay (AID 2283584; active = hit-call score of the fitted dose curve at least 0.9, where 1 is the maximum). In a few lines:
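HepG2 cells transiently transfected with GAL4-UAS multiple reporter units, dosed 24 h; cytotoxicity read by XTT as loss of signal versus DMSO baseline.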

Experiment [18] has as its target Cellular tumor antigen p53 (Homo sapiens) (UniProt P04637). The experiment in a line: TOX21_p53_BLA_p2_ratio: Tox21 HCT-116 p53 Agonism Beta-lactamase Assay, Ratio, Phase 2 (AID 2283592; active = hit-call score of the fitted dose curve at least 0.9, where 1 is the maximum). In a few lines: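 First, HCT116 reporter cells settle for 5 h at 37C. Next, DMSO compound solutions are pinned in (217-fold dilution) and left 16 h. Finally, CCF4-AM substrate is loaded 2 h at room temperature and the 460/530 nm ratio read.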

Experiment [19] can be described thus: ATG_EGR_CIS: Attagene CIS-FACTORIAL HepG2 Assay for human Early Growth Response 1 (EGR1) (AID 2282938). The conditions noted are these: HepG2 Attagene CIS-FACTORIAL EGR reporter mRNA; actives raise or lower the signal. Put shortly: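 Fluorescent capillary-electrophoresis signal of reporter cDNA fragments serves as read-out. HepG2 cells bear transiently transfected cis-promoter reporter units and are exposed 24 h; gain- or loss-of-signal is fitted against DMSO.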

Experiment [20] in a line: ATG_AP_2_CIS: Attagene CIS-FACTORIAL HepG2 Assay for human Activator Protein 2 (AP-2) (AID 2282932). Particulars: HepG2 AP-2 cis-reporter, Attagene transcription factor profiling; actives raise or lower the signal. Put shortly: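 Transiently transfected HepG2 cells are exposed to chemical for 24 h. Reporter transcripts are then measured as fluorescence following RT-PCR and capillary separation, and gain- or loss-of-signal is fitted relative to DMSO.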

In PubChem BioAssay (EPA / NIEHS) one finds outcome and AC50 data, which are given here for six compounds.

Records with an inconclusive call do not appear. Calls of active or inactive are those of the source. The calls were made as follows, unless noted: active = hit-call score of the fitted dose curve at least 0.9, where 1 is the maximum; inactive = score below 0.9.

Myc proto-oncogene protein (Homo sapiens), sequence (P01106 whole entry, looked up, the tested form may be a part): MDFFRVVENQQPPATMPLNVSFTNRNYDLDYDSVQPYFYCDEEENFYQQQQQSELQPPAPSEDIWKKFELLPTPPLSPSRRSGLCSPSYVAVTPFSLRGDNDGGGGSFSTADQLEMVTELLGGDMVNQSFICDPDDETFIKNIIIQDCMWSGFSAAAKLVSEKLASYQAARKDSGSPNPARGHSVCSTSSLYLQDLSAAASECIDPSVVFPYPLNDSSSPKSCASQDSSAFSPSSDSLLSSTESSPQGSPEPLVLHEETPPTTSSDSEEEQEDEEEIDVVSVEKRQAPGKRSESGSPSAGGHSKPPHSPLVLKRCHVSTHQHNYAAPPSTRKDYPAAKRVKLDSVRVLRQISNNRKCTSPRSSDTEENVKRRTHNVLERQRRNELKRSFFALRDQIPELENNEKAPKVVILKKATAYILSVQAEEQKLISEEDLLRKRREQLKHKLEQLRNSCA
X-box-binding protein 1 (Homo sapiens), sequence (P17861 whole entry, looked up): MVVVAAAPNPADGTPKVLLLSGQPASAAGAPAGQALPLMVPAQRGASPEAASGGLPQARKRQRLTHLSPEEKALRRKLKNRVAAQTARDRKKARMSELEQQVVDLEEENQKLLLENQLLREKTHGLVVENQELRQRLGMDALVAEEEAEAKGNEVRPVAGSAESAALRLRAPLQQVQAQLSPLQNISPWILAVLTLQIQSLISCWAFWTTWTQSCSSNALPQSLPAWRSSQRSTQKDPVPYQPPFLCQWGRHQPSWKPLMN
Transcriptional activator Myb (Homo sapiens), sequence (P10242 whole entry, looked up): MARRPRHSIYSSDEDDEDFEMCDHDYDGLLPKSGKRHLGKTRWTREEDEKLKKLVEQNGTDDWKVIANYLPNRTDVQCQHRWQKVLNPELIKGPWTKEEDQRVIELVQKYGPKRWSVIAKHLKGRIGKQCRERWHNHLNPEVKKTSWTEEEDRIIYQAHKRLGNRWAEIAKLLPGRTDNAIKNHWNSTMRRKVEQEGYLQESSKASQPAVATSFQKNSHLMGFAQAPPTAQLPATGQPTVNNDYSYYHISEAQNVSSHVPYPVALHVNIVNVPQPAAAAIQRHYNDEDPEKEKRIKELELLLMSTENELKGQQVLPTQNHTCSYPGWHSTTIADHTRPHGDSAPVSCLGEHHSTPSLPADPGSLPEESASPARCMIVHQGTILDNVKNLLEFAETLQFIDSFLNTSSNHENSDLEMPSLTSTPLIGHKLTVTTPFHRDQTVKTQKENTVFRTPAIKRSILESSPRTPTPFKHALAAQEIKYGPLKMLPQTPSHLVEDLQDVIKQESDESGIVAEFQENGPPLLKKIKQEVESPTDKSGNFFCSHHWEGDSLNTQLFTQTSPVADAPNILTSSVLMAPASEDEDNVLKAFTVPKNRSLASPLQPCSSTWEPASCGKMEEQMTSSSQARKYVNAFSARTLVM
Hypoxia-inducible factor 1-alpha (Homo sapiens), sequence (Q16665 whole entry, looked up): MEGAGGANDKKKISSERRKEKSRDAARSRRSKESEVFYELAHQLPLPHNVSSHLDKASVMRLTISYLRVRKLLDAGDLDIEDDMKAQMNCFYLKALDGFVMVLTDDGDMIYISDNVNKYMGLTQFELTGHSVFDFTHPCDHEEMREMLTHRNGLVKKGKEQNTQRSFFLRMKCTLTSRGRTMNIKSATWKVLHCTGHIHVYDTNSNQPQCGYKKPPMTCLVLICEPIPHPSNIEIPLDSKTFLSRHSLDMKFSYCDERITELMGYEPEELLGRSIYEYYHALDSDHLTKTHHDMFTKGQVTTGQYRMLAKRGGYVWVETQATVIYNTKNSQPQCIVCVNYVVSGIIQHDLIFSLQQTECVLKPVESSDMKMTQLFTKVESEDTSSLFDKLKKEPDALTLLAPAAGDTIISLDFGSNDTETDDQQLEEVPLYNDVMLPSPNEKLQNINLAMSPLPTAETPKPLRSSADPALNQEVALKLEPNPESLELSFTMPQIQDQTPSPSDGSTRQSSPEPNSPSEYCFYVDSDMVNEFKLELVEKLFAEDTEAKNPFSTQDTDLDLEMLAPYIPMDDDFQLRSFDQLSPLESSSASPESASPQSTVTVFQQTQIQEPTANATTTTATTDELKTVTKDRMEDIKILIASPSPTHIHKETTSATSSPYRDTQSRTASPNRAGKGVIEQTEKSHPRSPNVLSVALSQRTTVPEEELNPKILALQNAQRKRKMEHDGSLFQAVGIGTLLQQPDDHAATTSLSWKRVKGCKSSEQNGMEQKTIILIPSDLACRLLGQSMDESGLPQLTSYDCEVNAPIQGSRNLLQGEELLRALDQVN
Cellular tumor antigen p53 (Homo sapiens), sequence (P04637 whole entry, looked up): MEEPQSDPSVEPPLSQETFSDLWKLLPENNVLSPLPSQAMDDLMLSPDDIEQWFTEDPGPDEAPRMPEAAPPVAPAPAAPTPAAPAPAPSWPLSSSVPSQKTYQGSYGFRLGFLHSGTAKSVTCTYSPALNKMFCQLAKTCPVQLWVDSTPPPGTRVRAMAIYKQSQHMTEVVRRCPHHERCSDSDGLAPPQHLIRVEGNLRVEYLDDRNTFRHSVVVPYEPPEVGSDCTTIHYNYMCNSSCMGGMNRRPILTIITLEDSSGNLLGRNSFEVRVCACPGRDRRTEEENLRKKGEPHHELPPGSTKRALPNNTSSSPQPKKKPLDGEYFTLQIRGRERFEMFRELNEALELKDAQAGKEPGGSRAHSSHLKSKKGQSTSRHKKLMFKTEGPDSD
Nuclear receptor subfamily 1 group I member 2 (Homo sapiens), sequence (O75469 whole entry, looked up, the tested form may be a part): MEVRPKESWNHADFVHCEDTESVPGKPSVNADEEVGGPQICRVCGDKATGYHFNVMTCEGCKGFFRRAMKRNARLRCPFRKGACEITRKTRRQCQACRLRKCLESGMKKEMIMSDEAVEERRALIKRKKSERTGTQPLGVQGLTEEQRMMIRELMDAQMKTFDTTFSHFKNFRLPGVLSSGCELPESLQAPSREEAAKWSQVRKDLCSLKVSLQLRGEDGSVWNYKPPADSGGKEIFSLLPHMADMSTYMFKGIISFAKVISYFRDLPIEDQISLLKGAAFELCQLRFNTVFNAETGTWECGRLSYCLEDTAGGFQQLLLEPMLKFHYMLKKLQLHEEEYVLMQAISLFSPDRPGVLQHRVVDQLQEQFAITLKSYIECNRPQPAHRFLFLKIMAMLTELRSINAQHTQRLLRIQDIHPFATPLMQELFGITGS
Hepatocyte nuclear factor 3-beta (Homo sapiens), sequence (Q9Y261 whole entry, looked up, the tested form may be a part): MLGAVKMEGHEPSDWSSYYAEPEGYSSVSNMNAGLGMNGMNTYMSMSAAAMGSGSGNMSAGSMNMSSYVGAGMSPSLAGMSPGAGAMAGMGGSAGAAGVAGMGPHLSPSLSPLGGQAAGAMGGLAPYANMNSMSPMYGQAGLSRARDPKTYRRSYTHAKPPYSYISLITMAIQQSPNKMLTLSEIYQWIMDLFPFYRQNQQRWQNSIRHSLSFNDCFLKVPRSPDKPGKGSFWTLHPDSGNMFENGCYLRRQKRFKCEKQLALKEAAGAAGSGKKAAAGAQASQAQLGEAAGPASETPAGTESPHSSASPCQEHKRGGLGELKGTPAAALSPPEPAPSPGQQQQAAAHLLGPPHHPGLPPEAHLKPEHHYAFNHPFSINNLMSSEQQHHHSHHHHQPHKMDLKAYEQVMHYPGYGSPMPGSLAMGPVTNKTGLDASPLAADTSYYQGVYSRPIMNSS
Transcription factor E2F1 (Homo sapiens), sequence (Q01094 whole entry, looked up): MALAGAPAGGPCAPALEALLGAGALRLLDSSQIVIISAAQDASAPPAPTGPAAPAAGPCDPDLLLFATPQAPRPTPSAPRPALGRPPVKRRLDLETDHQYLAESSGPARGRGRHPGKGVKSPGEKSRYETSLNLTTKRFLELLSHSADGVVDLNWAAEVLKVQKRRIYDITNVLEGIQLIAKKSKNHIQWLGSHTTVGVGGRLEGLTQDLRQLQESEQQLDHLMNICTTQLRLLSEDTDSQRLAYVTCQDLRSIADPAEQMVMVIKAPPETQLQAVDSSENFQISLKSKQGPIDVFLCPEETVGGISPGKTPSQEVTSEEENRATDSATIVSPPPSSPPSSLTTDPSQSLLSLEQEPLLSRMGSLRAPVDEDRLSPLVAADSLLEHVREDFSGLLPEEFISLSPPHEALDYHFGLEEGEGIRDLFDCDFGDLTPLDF
Nuclear respiratory factor 1 (Homo sapiens), sequence (Q16656 whole entry, looked up): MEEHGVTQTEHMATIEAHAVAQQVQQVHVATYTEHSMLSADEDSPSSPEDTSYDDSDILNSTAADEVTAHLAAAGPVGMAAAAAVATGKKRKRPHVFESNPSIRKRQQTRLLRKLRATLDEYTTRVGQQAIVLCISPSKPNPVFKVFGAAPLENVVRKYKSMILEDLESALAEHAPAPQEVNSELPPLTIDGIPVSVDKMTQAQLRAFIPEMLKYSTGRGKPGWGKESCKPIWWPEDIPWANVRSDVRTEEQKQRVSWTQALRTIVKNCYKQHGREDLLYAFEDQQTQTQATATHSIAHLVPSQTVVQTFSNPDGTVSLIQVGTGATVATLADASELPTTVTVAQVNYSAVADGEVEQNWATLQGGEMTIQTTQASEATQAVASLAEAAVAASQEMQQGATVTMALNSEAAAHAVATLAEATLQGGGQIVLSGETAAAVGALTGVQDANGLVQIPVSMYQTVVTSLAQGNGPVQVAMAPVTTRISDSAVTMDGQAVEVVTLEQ

As usually defined, the AC50 is the concentration giving half of the maximal activity seen. With `Clc1ccc(Sc2cc(Cl)c(Cl)cc2Cl)cc1`, the compound was called inactive in experiment [1], in [2], in experiment [3], in experiment [4], in [5] and in experiment [6]. The result in experiment [7], in experiment [8], in [9], in [10], in experiment [11] and in experiment [12] was inactive. Besides, the outcome in experiment [13], in experiment [14], in experiment [15], in [17] and in [18] was inactive. In [16], the AC50 was 2.22 µM (active).
As for `CO[Si](CCCNCCN)(OC)OC`, the call in experiment [1], in experiment [2], in [19], in experiment [3], in [4] and in experiment [5] was inactive. Further, the call in experiment [6], in experiment [7], in experiment [8], in experiment [9], in experiment [10] and in [11] was inactive. Moreover, the outcome in [12], in experiment [13], in experiment [14] and in experiment [17] was inactive.
`CNC(=C[N+](=O)[O-])NCCSCc1csc(CN(C)C)n1`: the result in experiment [20], in experiment [1], in [19], in experiment [4], in experiment [5] and in [7] was inactive. The result in experiment [8], in experiment [11], in [12], in experiment [13], in experiment [14] and in [15] was inactive. Also, the result in experiment [17] and in experiment [18] was inactive.
As for `C=CCOCC(CC)(CO)COCC=C`, the call in experiment [2], in experiment [19], in experiment [3], in [4], in experiment [5] and in experiment [6] was inactive. Moreover, the call in [7], in experiment [8], in [9], in experiment [10], in experiment [11] and in [12] was inactive. For the same compound, the result in [13], in experiment [14], in experiment [15], in experiment [16], in [17] and in experiment [18] was inactive.
For `Oc1cccc2ccccc12`, the call in experiment [20], in [2], in [3], in experiment [4], in experiment [5] and in [6] was inactive. For the same compound, the outcome in [7], in [8], in experiment [9], in [10], in [11] and in experiment [12] was inactive. Besides, the outcome in experiment [13], in [15], in experiment [16], in [17] and in [18] was inactive.
For the compound `O=[N+]([O-])c1ccc2nc[nH]c2c1`, the compound was classed as inactive in [20], in [1], in [2], in [3], in experiment [4] and in experiment [5]. Further, the compound was called inactive in [6], in experiment [7], in experiment [8], in experiment [11], in experiment [12] and in experiment [13]. Further, the call in [14] and in experiment [17] was inactive.
